In the library only some 3.4% were active in any assay of this set; here they are far more common.
KAT2A inh – GCN5L2 (KAT2A) acetyltransferase inhibition; GCN5L2 HAT assay, ThioGlo1 CoA-SH fluorescence; Potency, µM (top dose mostly 58.9 µM), most hits filed as inhibitors; 0.21% of 390,000 active
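Fluorescence readout, Ex340nm/Em540nm: ThioGlo1 (50uM final) reacts with free CoA thiol released as 20nM GCN5L2 acetylates H3(1-25) peptide (75uM) using acetyl-CoA (70uM). Compound and enzyme sat 15 min beforehand; 20 min room-temperature reaction.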
Mito fusion yeast – mitochondrial division inhibition or fusion activation; S. cerevisiae fusion-defective mutant growth rescue, CellTiterGlo 48 h; Potency, µM (doses to about 46.1 µM), hits mostly activators; 0.23% of 320,000 active; further: nearly all actives have a fitted effect of over 45% in size
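Read-out: ATP-based luminescence (CellTiterGlo, 10 min ambient) reporting growth of fusion-defective ts yeast after 48 hours at 37C on glycerol/ethanol YPEG medium in the presence of compound.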
GLS inh – blocks human kidney-isoform glutaminase activity; AID 624170; 0.21% of 410,000 active; Potency, µM (top dose mostly 45.5 µM), hits mostly inhibitors; GLS enzymatic activity, qHTS titration
Target sequence (O94925 whole entry, looked up, canonical isoform): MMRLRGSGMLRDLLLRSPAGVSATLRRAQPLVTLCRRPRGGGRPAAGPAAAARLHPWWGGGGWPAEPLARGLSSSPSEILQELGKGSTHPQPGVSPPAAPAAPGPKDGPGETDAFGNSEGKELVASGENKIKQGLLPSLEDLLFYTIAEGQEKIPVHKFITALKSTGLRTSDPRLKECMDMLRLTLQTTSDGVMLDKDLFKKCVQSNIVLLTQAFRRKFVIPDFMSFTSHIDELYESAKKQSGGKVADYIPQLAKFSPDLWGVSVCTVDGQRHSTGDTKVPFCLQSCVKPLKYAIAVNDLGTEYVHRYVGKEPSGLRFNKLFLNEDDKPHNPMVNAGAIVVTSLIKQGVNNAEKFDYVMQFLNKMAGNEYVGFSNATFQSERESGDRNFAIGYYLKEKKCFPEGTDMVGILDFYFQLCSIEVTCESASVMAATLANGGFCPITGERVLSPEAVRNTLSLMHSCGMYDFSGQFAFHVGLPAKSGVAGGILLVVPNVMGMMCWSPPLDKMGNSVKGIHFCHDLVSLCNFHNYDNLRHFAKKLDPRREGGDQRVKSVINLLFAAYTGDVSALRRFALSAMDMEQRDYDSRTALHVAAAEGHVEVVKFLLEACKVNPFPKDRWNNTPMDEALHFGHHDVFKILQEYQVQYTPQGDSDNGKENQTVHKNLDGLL
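Human kidney-isoform GLS in 45 mM KH2PO4 pH 8.2, 0.02% Tween-20, with compound, started with 1mM L-Glutamine (added stock). Glutamate oxidase/HRP/Amplex red coupled fluorescence read at start and after 30 min at RT.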
PKM2 act – PKM2 (human) enzyme activation; P14618; purified PKM2, Kinase-Glo ATP luminescence, activation; response scale: 0% is enzyme alone, no compound; Potency, µM (doses to about 57.5 µM), hits mostly activators; 0.34% of 260,000 active; further: nearly all actives have a fitted effect of over 55% in size
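ATP formation by purified human PK-M2, quantified via coupled luciferase luminescence after 1 h at room temperature with 0.1 mM ADP and 0.5 mM PEP final.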
PLK1 PBD block – PLK1 (human) polo-box domain binding inhibition | AID 720504 | 2.8% of 360,000 active | P53350 | Potency, µM, most hits filed as inhibitors | Plk1 PBD binding of FITC phosphopeptide, fluorescence polarization; further: series mostly up to about 57 µM; nearly all actives have a fitted effect of over 65% in size
VDR inhibitor – vitamin D3 receptor (human) inhibition; P11473; VDR-SRC2-3 peptide fluorescence polarization, 2 h; Potency, µM, hits mostly inhibitors; 0.93% of 400,000 active
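After 23 nl compound addition and a short centrifugation, plates sat for 2 hours at ambient temperature; polarization of fluorescence then indicated loss of VDR binding to peptide SRC2-3.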
Numbers stand for hits; . = inactive; ? = inconclusive; / = no result shown; [ ] = dose if it differs, or a comment. The call rests on the fitted dose curve; in most records, active means well fitted curve in the direction sought with a large enough effect; inconclusive means small, poorly fitted or top-dose-only effect, or another doubt; inactive means no such curve, though single readings can be large; an effect the other way counts as inactive or inconclusive.

SMILES | KAT2A inh | Mito fusion yeast | GLS inh | PKM2 act | PLK1 PBD block | VDR inhibitor
CCO/C=C1/C(=O)N(CC)c2ccccc21 | . | . | . | . | 15µM | .
CCOC(=O)N1CCN(C(=O)CSCC(=O)N=c2sc3ccccc3n2C)CC1 | / | . | . | . | . | .
CN1CCc2c(sc3c2C(=O)NC(c2ccco2)N3)C1 (stereo not given) | . | . | . | . | . | .
CC[C@@H](NC(=O)[C@H](Cc1ccccc1)NC(=O)CC[C@H]1O[C@@H](n2ccc(=O)[nH]c2=O)[C@H](O)[C@@H]1O)c1ccccc1 | / | / | . | / | . | /
CCOc1c(OC(C)=O)ccc(/C=C2\N=C(SCC)SC2=O)c1[N+](=O)[O-] | . | . | . | . | 30µM | ?
CCC(=O)NC(c1ccc(C)cc1)c1cc(Cl)c2cccnc2c1O (stereo not given) | . | / | . | / | / | .
CC1(C)Cc2c(C#N)c(N)n(-c3ccccc3)c(=S)c2CO1 | . | . | . | . | 11µM | .
N#Cc1c2c(c(=S)n(-c3ccccc3)c1N)CCCC2 | . | . | . | . | 2.7µM | .
CCN=C1S/C(=C\c2ccc(O)c(OCC)c2)C(=O)N1CC | . | ? | . | . | . | .
CN(C)CCNc1ccc2ncn3c4ccc(O)cc4c(=O)c1c23 | / | / | . | / | 11.9µM | .
N#Cc1ccc(Oc2c(Cl)cncc2Cl)cc1 | . | . | . | / | . | .
CCOC(=O)c1c[nH]c2c(C(F)(F)F)cccc2c1=O | . | . | . | . | . | .
COc1ccccc1CNC(=O)CCNS(=O)(=O)c1ccc2[nH]c(=O)oc2c1 | . | . | . | / | 33.6µM | .
Fc1ccccc1-c1nc(-c2ccccc2)oc1NC1CCCCC1 | / | / | / | / | / | .
COCC(=O)N1CCc2nc(COc3ccccc3)c3c(c2C1)CO[C@@H](C)C3 | / | / | / | .[11.5 µM] | / | /
COc1cc(NC(=O)c2cccc(Cl)c2Cl)ccc1NC(=O)c1cc2ccccc2o1 | . | / | . | / | / | .
Cc1cccn2c(=O)cc(COc3ccc(NC(=O)C(C)C)cc3)nc12 | . | / | . | / | / | .
S=C(NCC1CCCO1)c1ccc(Br)cc1 (stereo not given) | . | . | . | .[11.5 µM] | 11.9µM | ?
C[C@@H]1CCCCO[C@@H](CN(C)C(=O)c2ccncc2)[C@@H](C)CN([C@H](C)CO)C(=O)c2cc(N(C)C)ccc2O1 | / | / | . | / | ? | /
CC12CCC(C(=O)N3CCc4ccccc43)(CC1=O)C2(C)C (stereo not given) | . | 14µM | . | . | . | .
O=C(O)c1ccc(Oc2nc3ccccc3s2)cc1 | / | / | . | / | . | .
COc1ccc(-n2nc3c(N4CCC(C(=O)NCC(C)c5ccccc5)CC4)nnc(C)c3c2C)cc1 (stereo not given) | . | . | . | / | 6.7µM | ?
Fc1cccc(Cl)c1/C=N/n1c(-c2cccnc2)n[nH]c1=S | . | . | . | . | 17µM | .
c1ccc(CNc2ncnc3ccc(-c4cccnc4)cc23)cc1 | ? | / | / | / | / | 28µM
CCOc1ccc(NC(=S)NS(=O)(=O)c2cc(Br)ccc2OCC)cc1 | / | / | . | / | 12µM | ?
SMILES | KAT2A inh | Mito fusion yeast | GLS inh | PKM2 act | PLK1 PBD block | VDR inhibitor
COc1ccc(/C=C/c2cc(O)cc(O[C@H]3OC(CO)C(O)C(O)C3O)c2)cc1 (stereo not given in full) | . | / | / | / | / | .
CN=C(NC)NCc1ccccc1 | / | / | . | / | / | /
Cc1nn(-c2ccccc2)c2c1C(c1ccc(Br)s1)C(C#N)=C(N)O2 (stereo not given) | . | . | . | . | ? | .
Cc1sc2ncnc(NCc3ccccc3)c2c1C | . | . | . | . | . | .
COC(=O)Cc1sc(-c2ccccn2)nc1-c1ccccc1 | . | . | . | . | 4.7µM | 25µM
O=C1CCC(C(=O)NCc2cccnc2)N1 (stereo not given) | . | . | . | . | 30µM | .
Oc1c(C(c2ccccc2)N2CCCCC2)ccc2ccccc12 (stereo not given) | / | / | . | / | 2.99µM | /
CC(C)(C)C(=O)OCOC(=O)C1N2C(=O)CC2S(=O)(=O)C1(C)C (stereo not given) | / | / | . | / | / | /
CCCCCOC(=O)Cn1c(=O)oc2ccc(C)cc21 | . | . | . | . | . | .
CCN(CC)S(=O)(=O)c1ccc(NS(=O)(=O)c2ccc(F)cc2)cc1 | . | . | . | . | . | .
Cc1cc(C)nc(N/C(=N\S(=O)(=O)Cc2ccccc2)Nc2ccccc2Br)n1 | . | 22µM | . | . | . | .
O=c1oc2cc(O)ccc2cc1S(=O)(=O)c1ccccc1 | ? | . | . | / | . | .
CN1CCN(C(=O)c2cc(COc3c(F)cccc3F)on2)CC1c1ccccc1 (stereo not given) | . | . | . | 18µM | . | .
CCOC(=O)c1c(NC(=O)c2ccccc2C)sc2c1CCCC2 | . | / | . | / | / | 79µM
Cc1ccccc1N=Cc1cccc(O)c1O | . | . | ? | . | . | 14µM
CCOc1ccc(CNC(=O)CCc2c(C)nn(-c3ccc(N4CCOCC4)nn3)c2C)cc1 | . | / | . | / | / | .
O=C(NCc1ccccc1)c1cc(-c2cccs2)on1 | 2.5µM | . | . | . | . | .
O=C(N/N=C/c1ccncc1)C12CC3CC(CC(C3)C1)C2 | . | . | . | . | 38µM | .
COc1cccc(CNC(=O)CCNS(=O)(=O)c2ccc3[nH]c(=O)oc3c2)c1 | . | . | . | / | . | .
O=C1NN(c2ccccc2)C(=O)/C1=C\c1ccc2c(c1)OCO2 | . | . | . | .[11.5 µM] | 26.7µM | .
O=C(/C=C/c1ccc(Cl)cc1)NC1CC2CCC1C2 (stereo not given) | . | . | . | . | . | .
Clc1ccc(Nc2nnc(Cc3ccncc3)c3ccccc23)cc1 | / | / | . | / | / | /
COc1ccc([N+](=O)[O-])cc1NC(=S)NC(NC(=O)Cc1ccc(OC)c(OC)c1)C(Cl)(Cl)Cl (stereo not given) | . | . | . | . | . | .
O=C(CCS(=O)(=O)c1ccc2c(c1)NC(=O)CS2)NCCc1ccc(Cl)cc1 | . | . | . | / | 16.8µM | ?
COCCCOc1cc(C[C@@H](C[C@H](N)[C@@H](O)C[C@H](C(=O)NCC(C)(C)C(N)=O)C(C)C)C(C)C)ccc1OC | / | / | . | / | / | /
O=C1c2cccc3c(O)ccc(c23)C(=O)N1c1ccc(Cl)cc1 | . | . | . | / | 4.7µM | .
N#Cc1ccc(CN2CC3(CCN(C(=O)c4cccc(F)c4)CC3)C2)cc1 | . | / | / | / | / | .
CC(=O)Nc1sc(N/N=C/c2ccc(C)cc2)nc1-c1ccc(C)cc1 | . | . | . | 7.08µM | . | ?

Bioassay records from PubChem.
